Results reported in the supplement of paper PMC12669797.
Where “and” joins values, the source holds several entries; their conditions need not be identical. Equal values may be shown once. Where a name gives a salt, the structure may show the parent alone. ± gives the standard deviation of the averaged measurements.

What was measured:
ES2 = test: cell viability relative to DMSO control (MTS) (fraction of DMSO control); higher = more viable cells / less growth inhibition; conditions: 10 µM; 48 h
In short: (§1)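 TOV-21G and ES2 clear cell carcinoma cells were plated in 96-well plates at 5000 cells per well, grown for 24 h, and then exposed to a 367-compound […] library at a final concentration of 10 µM, with vehicle alone in control wells. An MTS assay (CellTiter 96 AQueous One Solution) was read 48 h later according to the manufacturer's protocol. Viability is reported as a fraction of the vehicle control.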

TOV-21G = test: as above; conditions: 10 µM; 48 h
In short: as §1

Structure (SMILES) | cell viability (ES2) | cell viability (TOV-21G)
COC(=O)[C@H](CC(C)C)NC(=O)c1ccc(NC[C@@H](N)CS)cc1-c1ccccc1 | 1.09 | 0.633
CCCCCCCC(=O)OCCOC(=O)CCCCCCC [Dioctanoylglycol] | 1.3 | 0.996
Cc1c[nH]c(/C=C2\C(=O)Nc3ccccc32)c1CCC(=O)O | 1.1 | 1.08
O=C(CCCCCN1C(=O)c2cccc3cccc(c23)C1=O)NO [Scriptaid] | 0.311 | 0.367
Cc1cc([N+](=O)[O-])ccc1NS(=O)(=O)c1cc(Cl)ccc1Cl | 0.894 | 1.14
COc1ccc([C@@H]2Sc3ccccc3N(CCN(C)C)C(=O)[C@@H]2OC(C)=O)cc1 [Diltiazem] | 0.858 | 1.04
O=C(Nc1ccc([N+](=O)[O-])cc1O)Nc1ccccc1Br | 0.469 | 0.605
C=CCNC1=C2C[C@@H](C)C[C@H](OC)[C@H](O)[C@@H](C)/C=C(\C)[C@H](OC(N)=O)[C@@H](OC)/C=C\C=C(/C)C(=O)NC(=CC1=O)C2=O | 0.541 | 0.575
NC(=O)Nc1sc(-c2ccccc2)cc1C(N)=O [IKK-2 inhibitor VI] | 0.555 | 0.476
Cc1nc(Nc2ncc(C(=O)Nc3c(C)cccc3Cl)s2)cc(N2CCN(CCO)CC2)n1 [dasatinib] | 0.608 | 0.815
O=CN1CCN(c2ccc(/C=C3\C(=O)Nc4ccccc43)cc2)CC1 | 1.13 | 1.2
C[S+]([O-])c1ccc(-c2nc(-c3ccc(F)cc3)c(-c3ccncc3)[nH]2)cc1 (configuration not stated) | 0.916 | 0.908
CO[C@H]1C[C@@H]2CC[C@@H](C)[C@@](O)(O2)C(=O)C(=O)N2CCCC[C@H]2C(=O)O[C@H]([C@H](C)C[C@@H]2CC[C@@H](OCCO)[C@H](OC)C2)CC(=O)[C@H](C)/C=C(\C)[C@@H](O)[C@@H](OC)C(=O)[C@H](C)C[C@H](C)/C=C/C=C/C=C/1C [everolimus] | 1.02 | 0.831
CC(C)CC(NC(=O)CNC(=O)OCc1ccccc1)C(=O)NC(Cc1ccccc1)C(=O)CCl (configuration not stated) | 0.398 | 0.479
Cc1ccc2nc(NCCN)c3ncc(C)n3c2c1 | 0.489 | 0.375
CCCC[C@@H](C)/C=C(C)/C=C(\C)C(=O)NC1=C[C@@](O)(/C=C/C=C/C=C/C(=O)NC2=C(O)CCC2=O)[C@@H]2O[C@@H]2C1=O [Manumycin A] | 1.06 | 1.61
COc1cc2c(NC3CCN(C(C)C)CC3)nc(C3CCCCC3)nc2cc1OCCCN1CCCC1 | 0.337 | 0.486
COc1cc(/C=C(\C#N)C(N)=O)cc(CSc2nc3ccccc3s2)c1O | 0.978 ± 0.072 | 1.067 ± 0.0093
N#C/C(=C\c1ccc(O)c(O)c1)C(=O)NCc1ccccc1 | 0.891 ± 0.39 | 1 ± 0.013
COc1cc2nccc(Oc3ccc(NC(=S)NC(=O)c4ccccc4C)cc3)c2cc1OC [PDGF receptor tyrosine kinase inhibitor V] | 0.874 | 0.525
CC(C)(C)c1cc(O)ccc1O [t-Butylhydroquinone (BHQ)] | 0.939 | 1.11
COc1cccc2c1C(=O)c1c(O)c3c(c(O)c1C2=O)C[C@@](O)(C(C)=O)C[C@@H]3O[C@H]1C[C@H](N)[C@H](O)[C@H](C)O1 [Daunorubicin, HCl] | 0.435 | 0.527

Structure (SMILES) | cell viability (ES2) | cell viability (TOV-21G)
CC(=O)N[C@@H](CS)C(=O)O [N-Acetyl-L-cysteine] | 1.04 | 0.965
C[C@@H]1C[C@H]2O[C@@H]2/C=C\C=C\C(=O)Cc2c(Cl)c(O)cc(O)c2C(=O)O1 [Radicicol] | 0.533 | 0.37
CS(=O)(=O)c1ccc(C(=O)Nc2ccc(Cl)c(-c3ccccn3)c2)c(Cl)c1 [Vismodegib] | 0.967 | 0.897
O=C1CCC(N2C(=O)c3ccccc3C2=O)C(=O)N1 (configuration not stated) [thalidomide] | 0.958 | 0.989
COc1cc([C@@H]2c3cc4c(cc3[C@@H](O[C@@H]3O[C@@H]5CO[C@@H](C)O[C@H]5[C@H](O)[C@H]3O)[C@H]3COC(=O)[C@H]23)OCO4)cc(OC)c1O [Etoposide (VP-16)] | 0.655 | 0.658
O=C(c1cc(Cc2n[nH]c(=O)c3ccccc23)ccc1F)N1CCN(C(=O)C2CC2)CC1 [Olaparib] | 0.77 | 0.888
CN(C)CC(=O)Nc1ccc2[nH]c(=O)c3ccccc3c2c1 | 0.788 | 0.882
NS(=O)(=O)c1ccc(Nc2nc(OCC3CCCCC3)c3[nH]cnc3n2)cc1 | 0.699 | 0.784
CCCCCCCCCCC[C@@H](C[C@@H]1OC(=O)[C@H]1CCCCCC)OC(=O)[C@H](CC(C)C)NC=O [orlistat] | 1.08 | 1.14
CN(C)CCCN1c2ccccc2Sc2ccc(Cl)cc21 [chlorpromazine hydrochloride] | 0.947 | 0.868
Nc1cccc2c1CN(C1CCC(=O)NC1=O)C2=O (configuration not stated) [lenalidomide] | 0.928 | 0.954
CCOc1nc(NC(=O)Cc2cc(OC)ccc2OC)cc(N)c1C#N [JNK inhibitor VIII] | 1.09 | 1.12
COc1cccc2c1C(=O)c1c(O)c3c(c(O)c1C2=O)C[C@@](O)(C(=O)CO)C[C@@H]3O[C@H]1C[C@H](N)[C@H](O)[C@H](C)O1 [Doxorubicin, HCl] | 0.312 | 0.403
CC(C)C[C@@H](N)[C@H](O)C(=O)N[C@H](C(=O)N[C@H](C(=O)N[C@@H](CC(=O)O)C(=O)O)C(C)C)C(C)C [Amastatin] | 0.963 | 1.02
NC(=O)c1cccc2cn(-c3ccc([C@@H]4CCCNC4)cc3)nc12 [MK-4827 (Niraparib)] | 0.61 | 0.783
Cc1ccc(NC(=O)c2cccc(N(C)C)c2)cc1NC(=O)c1ccc(O)cc1 | 0.951 | 0.888
C[C@@H]1C[C@H]2O[C@@H]2/C=C\C=C\C(=O)Cc2c(Cl)c(O)cc(O)c2C(=O)O1 [radicicol] | 0.409 | 0.342
CC(=N)NCc1cccc(CN)c1 | 1.15 | 0.992
CO[C@H]1C[C@@H]2CC[C@@H](C)[C@@](O)(O2)C(=O)C(=O)N2CCCC[C@H]2C(=O)O[C@H]([C@H](C)C[C@@H]2CC[C@@H](O)[C@H](OC)C2)CC(=O)[C@H](C)/C=C(\C)[C@@H](O)[C@@H](OC)C(=O)[C@H](C)C[C@H](C)/C=C/C=C/C=C/1C [Rapamycin] | 0.854 | 0.576
C=CCc1cccc(/C=N/NC(=O)CN2CCN(Cc3ccccc3)CC2)c1O | 0.787 | 0.821
CC[n+]1c(/C=C/N(C)c2ccccc2)n(-c2ccccc2)c2ccc(-c3nc4ccccc4s3)cc21 [Akt Inhibitor IV] | 0.308 | 0.218
OCCn1cc(-c2cnc3nnn(Cc4ccc5ncccc5c4)c3n2)cn1 | 1.05 | 1.18

Structure (SMILES) | cell viability (ES2) | cell viability (TOV-21G)
NC(=O)c1ccc2nc(-c3ccc(Oc4ccc(Cl)cc4)cc3)[nH]c2c1 [Chk2 inhibitor II] | 1.23 | 1.1
Oc1c2ccccc2c2c3c(cccc13)N=N2 | 0.721 ± 0.32 | 0.65 ± 0.023
NC(=O)c1ccccc1 [Benzamide] | 0.902 | 0.989
COC(=O)C1=C(C)NC(C)=C(C(=O)OC)C1c1ccccc1[N+](=O)[O-] [Nifedipine] | 0.911 | 0.741
COC(=O)CNC(=O)C(=O)OC [Dimethyloxalylglycine] | 1.23 | 0.917
C[C@@H]1C[C@H]2[C@@H]3CCC4=CC(=O)C=C[C@]4(C)[C@@]3(F)[C@@H](O)C[C@]2(C)[C@@]1(O)C(=O)CO [Dexamethasone] | 1.01 | 1.29
N#CC(=C(/N)Sc1ccccc1N)/C(C#N)=C(/N)Sc1ccccc1N | 0.685 and 0.748 | 0.824 and 1.02
CC(C)[C@H](CO)Nc1nc(Nc2cccc(Cl)c2)c2ncn(C(C)C)c2n1 [Purvalanol A] | 0.815 | 0.652
C[C@@H](Oc1cc(-c2cnn(C3CCNCC3)c2)cnc1N)c1c(Cl)ccc(F)c1Cl [crizotinib] | 0.34 | 0.333
NC(=O)c1ccc(-c2nc(-c3ccccn3)c(-c3ccc4c(c3)OCO4)[nH]2)cc1 | 1.08 and 1.11 | 0.993 and 1.03
CC/C(=C(\c1ccccc1)c1ccc(OCCN(C)C)cc1)c1ccccc1 [Tamoxifen, citrate] | 1.34 | 0.868
CO[C@@H]1[C@H](OC(=O)/C=C/C=C/C=C/C=C/C(=O)O)CC[C@]2(CO2)[C@H]1[C@@]1(C)O[C@@H]1CC=C(C)C [Fumagillin] | 0.91 | 0.991
NCC(=O)Nc1ccc(-n2nc(C(F)(F)F)cc2-c2ccc3c(ccc4ccccc43)c2)cc1 | 1.04 | 1.21
CSCC[C@H](NC(=O)c1ccc(NC[C@@H](N)CS)cc1-c1ccccc1)C(=O)O | 1.55 | 1
CC[C@]1(O)C[C@@H]2CN(CCc3c([nH]c4ccccc34)[C@@](C(=O)OC)(c3cc4c(cc3OC)N(C)[C@H]3[C@@](O)(C(=O)OC)[C@H](OC(C)=O)[C@]5(CC)C=CCN6CC[C@]43[C@@H]65)C2)C1 [Vinblastine sulfate] | 0.52 | 0.427
COc1cc2nc(N3CCCN(C)CC3)nc(NC3CCN(Cc4ccccc4)CC3)c2cc1OC | 0.42 | 0.454
COc1ccc(OC)c2c(=S)c3ccccc3[nH]c12 | 1.35 | 1.14
C/C=C/C/C=C/CCC(=O)[C@H]1O[C@H]1C(N)=O [Cerulenin] | 1.4 | 1.03
CCN(CC)CCNC(=O)c1c(C)[nH]c(/C=C2\C(=O)Nc3ccc(Cl)cc32)c1C | 0.254 | 0.222
COC(=O)Nc1nc2cc(C(=O)c3cccs3)ccc2[nH]1 [Nocodazole] | 0.451 | 0.464
COc1ccc(C2=N[C@@H](c3ccc(Cl)cc3)[C@@H](c3ccc(Cl)cc3)N2C(=O)N2CCNC(=O)C2)c(OC(C)C)c1 [Nutlin-3] | 0.825 | 0.413
COc1cc2ncc(-c3ccccc3)nc2cc1OC | 0.862 ± 0.058 | 0.955 ± 0.13
